The source of these data is PubChem BioAssay (NCATS).

Structures are written as SMILES. Several values for one entry are separate records, joined by “and”; a condition that tells them apart may be missing. Equal entries are not always repeated. Values without a mark were called inactive. Records with an inconclusive call do not appear. Activity calls are given as the source filed them. Unless noted, calls follow the shape of the dose curve; as a rule, active = well fitted curve in the direction sought with a large enough effect; inconclusive = small, poorly fitted or top-dose-only effect, or another doubt; inactive = no such curve, though single readings can be large; an effect the other way counts as inactive or inconclusive.

For experiment [1], the target named is Glucocorticoid receptor (Homo sapiens) (UniProt P04150). The experiment can be described thus: GR-GFP Redistribution (AID 450;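 active = compounds whose dose series gives a full or clear partial fitted curve of increased nuclear translocation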; also: potency is read from the fitted curve at half-maximal effect). As to conditions: U2OS GR-GFP nuclear translocation, laser cytometry, 2 h.
Chain of Glucocorticoid receptor (Homo sapiens) (P04150 whole entry, looked up): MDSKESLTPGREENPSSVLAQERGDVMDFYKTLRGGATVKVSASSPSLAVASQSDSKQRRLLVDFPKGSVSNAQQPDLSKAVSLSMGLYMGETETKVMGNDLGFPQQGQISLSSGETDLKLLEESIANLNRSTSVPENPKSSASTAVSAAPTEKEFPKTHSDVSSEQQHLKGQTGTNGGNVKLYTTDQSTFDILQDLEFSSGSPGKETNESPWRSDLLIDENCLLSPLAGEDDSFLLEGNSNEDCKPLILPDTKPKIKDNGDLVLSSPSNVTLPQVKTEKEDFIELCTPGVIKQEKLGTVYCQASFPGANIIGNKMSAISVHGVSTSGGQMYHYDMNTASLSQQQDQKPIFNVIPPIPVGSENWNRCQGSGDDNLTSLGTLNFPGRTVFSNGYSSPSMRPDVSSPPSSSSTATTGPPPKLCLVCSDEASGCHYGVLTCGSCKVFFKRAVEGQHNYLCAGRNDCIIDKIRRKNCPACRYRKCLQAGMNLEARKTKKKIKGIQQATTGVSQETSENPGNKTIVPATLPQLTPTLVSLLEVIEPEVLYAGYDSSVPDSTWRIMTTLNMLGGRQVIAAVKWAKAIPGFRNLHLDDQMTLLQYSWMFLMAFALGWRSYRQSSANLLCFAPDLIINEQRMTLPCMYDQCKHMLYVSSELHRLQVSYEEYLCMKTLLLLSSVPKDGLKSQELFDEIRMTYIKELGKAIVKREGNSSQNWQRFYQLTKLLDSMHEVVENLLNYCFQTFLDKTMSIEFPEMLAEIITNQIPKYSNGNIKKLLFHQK
Experiment [2] has the same target. The experiment can be described thus: GR-EFC Redistribution (AID 451; calls by dose curve; also: potency is read from the fitted curve at half-maximal effect). As to conditions: CHO-K1 GR-EFC translocation, beta-gal luminescence, 2 h. The essentials:
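CHO-K1 cells expressing nuclear EA and GR-ED fragments of b-gal; compounds titrated up to 46 uM final, 2 h at 37 C. GR nuclear translocation read as complemented b-gal luminescence after 1 h RT detection.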

Experiment [3] addresses Mitogen-activated protein kinase 10 (Mus musculus) (UniProt Q61831). Briefly: JNK3 AlphaScreen Assay (AID 530; active = well fitted curve in either direction with a large enough effect, not every such curve was filed as active;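 also: kinase came from lysate of stimulated human HepG2 cells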; also: potency is read from the fitted curve at half-maximal effect). As to conditions: JNK3 lysate, c-Jun phosphorylation; series mostly up to 57.1 µM. The procedure, abridged: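 qHTS format: compounds tested as titrations against IL-1beta/TNF-alpha-activated HepG2 lysate JNK3 with biotin-GST-cJun substrate and 10 uM ATP at room temperature. Loss of anti-phospho-cJun AlphaScreen signal indicates inhibition.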

In experiment [4] the target is 3',5'-cyclic-AMP phosphodiesterase 4B (Homo sapiens) (UniProt Q07343). Briefly: qHTS Assay for Inhibitors of PDE-IV (AID 607; active = well fitted activation curve with a large enough effect in the main read-out, with a control signal flat, not every such curve was filed as active; also: % of control where 0% means no effect). Conditions: HEK293 ACTOne CNG channel cells, membrane potential fluorescence; series mostly up to 22.9 µM. The procedure, abridged:
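HEK293 ACTOne cells with CNG channel (1000/well), endogenous PDE4; membrane potential dye, compounds up to 22.9 uM final. Fluorescence Ex 535/Em 590; RO 20-1724 (100 uM final) as reference.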

Experiment [5] in a line: Cell Viability - HUV-EC-C (AID 542). Also: % is scaled to controls: 0 for no effect and ±100 for the full control effect; nearly all actives have a fitted effect of over 35% in size. As to conditions: HUV-EC-C endothelial cell viability, qHTS; series mostly up to 92.2 µM. The procedure, abridged:
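HUV-EC-C normal human vascular endothelial cells, 1000 cells/well, pre-incubated 5 hr at 37 °C, then exposed to compounds for 40 hr at 37 °C in complete medium. Viability measured as intracellular ATP by CellTiter-Glo luminescence; AC50 from Hill fits.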

Experiment [6] can be described thus: Cell Viability - H-4-II-E (AID 543). Also: nearly all actives have a fitted effect of over 35% in size. Also: potency is read from the fitted curve at half-maximal effect. As to conditions: H-4-II-E rat hepatoma viability; series mostly up to 92.2 µM. The procedure, abridged:
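Rat hepatoma H-4-II-E cells (1500/well) were plated, incubated 5 hr at 37 °C, then exposed to compounds for 40 hr at 37 °C. Cellular ATP was read by CellTiter-Glo luminescence; AC50 came from Hill-equation fits of concentration-response data.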

The nature of experiment [7]: Cell Viability - SH-SY5Y (AID 544). Also: nearly all actives have a fitted effect of over 55% in size. As to conditions: SH-SY5Y neuroblastoma cell viability; series mostly up to 92.2 µM. The essentials: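 Human neuroblastoma SH-SY5Y cells (1500/well) in complete medium were exposed to compounds for 40 hr at 37 °C; intracellular ATP was then quantified by CellTiter-Glo luminescence after 20 min at room temperature. AC50 came from Hill-equation concentration-response fits.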

A short description of experiment [8]: Cell Viability - Renal Proximal Tubule (AID 545). Also: nearly all actives have a fitted effect of over 40% in size. Conditions: renal proximal tubule cells viability, primary cells of rat origin; series mostly up to 91.7 µM. The essentials: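 Viability taken as intracellular ATP (CellTiter-Glo luminescence) after 40 hr, 37 °C compound treatment of primary proximal tubule cells from rat kidney, 1000 cells/well; Hill-equation fits of qHTS concentration-response data gave AC50.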

Experiment [9] can be described thus: Cell Viability - Mesenchymal (AID 546).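 Also: cells exposed to compound for 40 hours before reading.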 Also: potency is read from the fitted curve at half-maximal effect. Conditions: mesenchymal cells viability, qHTS; series mostly up to 91.7 µM. The procedure, abridged: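 Human kidney mesenchymal cells from normal renal glomeruli, 1000 cells/well, rested 5 hr at 37 °C, then treated 40 hr at 37 °C in complete medium. Cellular ATP read by CellTiter-Glo luminescence; AC50 from Hill-equation fits.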

Experiment [10] in a line: Cellular Toxicity (caspase-3) HepG2 (AID 654).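 Also: cells exposed to compound for 16 hours before reading; 0% = DMSO alone and 100% = caspase signal from 100 µM tamoxifen.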 As to conditions: HepG2 caspase-3 activation, luminescence, 0% = DMSO only, 100% = tamoxifen; series mostly up to 92.2 µM. The essentials: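 HepG2 cells (1500/well) in complete medium were treated with compounds for 16 hr at 37 °C. Caspase-3/7 activity was then read as luminescence from peptide-aminoluciferin cleavage. AC50 came from Hill fits, normalized to DMSO and 100 uM tamoxifen.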

Experiment [11] is described as follows: Cellular Toxicity (caspase-3) HUV-EC-C (AID 656). Conditions: HUV-EC-C cells, caspase-3 activation (apoptosis), vehicle = 0, 100 µM tamoxifen = 100%; series mostly up to 92.2 µM. The essentials: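 Luminescent Caspase-Glo 3/7 readout after 16 h, 37 °C compound exposure of HUV-EC-C endothelial cells, 1000 per well, complete medium. AC50 derived by Hill fitting, with DMSO as baseline and 100 uM tamoxifen as full activation.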

Experiment [12] is described as follows: Cellular Toxicity (caspase-3) SHSY5Y (AID 657). Conditions: SH-SY5Y caspase-3 activation, DMSO zero, 10 µM staurosporine = 100%; series mostly up to 91.7 µM. The procedure, abridged: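 Luminescent Caspase-Glo 3/7 read-out, 1 hr room temperature, follows 16 hours of compound treatment of SH-SY5Y cells at 37 °C. Normalization: DMSO basal, 10 uM staurosporine as 100%; AC50 values from Hill-equation concentration-response fits.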

The nature of experiment [13]: Cellular Toxicity (caspase-3) MRC-5 (AID 659). As to conditions: MRC-5 cells, luminescence, normalized: DMSO 0%, 10 µM staurosporine 100%; series mostly up to 91.7 µM. The procedure, abridged: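 MRC-5 human normal lung fibroblasts, 1500 cells/well, treated 16 h at 37 °C in complete medium. Caspase 3/7 measured by Caspase-Glo luminescence after 1 h at room temperature. Normalized to DMSO and 10 uM staurosporine; AC50 from Hill fit.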

Experiment [14] is described as follows: Cellular Toxicity (caspase-3) Mesangial (AID 660). Conditions: mesangial cells, normalized: DMSO 0%, 100 µM tamoxifen 100%; series mostly up to 91.7 µM. The procedure, abridged:
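Human renal glomerular mesangial cells (1000/well) were treated with compounds for 16 h at 37 °C in complete medium, then caspase 3/7 activity was read by Caspase-Glo luminescence. Data were normalized to DMSO and 100 uM tamoxifen; AC50 from Hill fits.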

Experiment [15] is described as follows: Cellular Toxicity (caspase-3) SK-N-SH (AID 661). As to conditions: SK-N-SH caspase-3 activation, qHTS, DMSO as zero, staurosporine as full; series mostly up to 91.7 µM. The essentials:
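SK-N-SH human neuroblastoma cells (1500/well) were treated with compounds for 16 hr at 37 °C in complete medium; caspase 3/7 activity was read by Caspase-Glo luminescence. AC50 came from Hill fits of data normalized to DMSO and 10 uM staurosporine.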

A short description of experiment [16]: Cellular Toxicity (caspase-3) H-4-II-E (AID 663).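 Also: cells exposed to compound for 16 hr before readout.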 As to conditions: H-4-II-E rat hepatoma, scaled: DMSO 0%, 100 µM tamoxifen 100%; series mostly up to 92.2 µM. The procedure, abridged:
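Rat hepatoma H-4-II-E cells (1500/well) plated 5 hr, then exposed to compound titrations for 16 hr at 37 °C. Caspase-Glo 3/7 luminescence read after 20 min at RT; data normalized to DMSO and 100 uM tamoxifen, AC50 from Hill fits.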

Experiment [17] in a line: Cellular Toxicity (caspase-3) Hek293 (AID 664).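 Also: cells exposed to compound for 16 h at 37 °C before readout.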 Conditions: HEK293 caspase-3 activation, DMSO = 0%, 100 µM tamoxifen = 100%; at 92.2 µM (top of the series). The procedure, abridged:
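HEK293 cells were exposed to compounds in complete medium for 16 hr at 37 °C, then caspase-3/7 activity was read by Caspase-Glo 3/7 luminescence after 20 min at room temperature. Data normalized to DMSO and 100 uM tamoxifen; AC50 from Hill fits.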

A short description of experiment [18]: Cellular Toxicity (caspase-3) N2a (AID 665).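 Also: compound exposure lasted 16 h at 37 °C before readout.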 Conditions: N2a cells, luminescence, normalized: DMSO 0%, 10 µM staurosporine 100%; series mostly up to 92.2 µM. The essentials:
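Mouse N2a neuroblastoma cells (1500/well) were treated with compounds for 16 h at 37 °C, then caspase-3/7 activity was read by Caspase-Glo luminescence after 1 h at room temperature. Data were normalized to DMSO and 10 uM staurosporine; AC50 from Hill fits.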

Experiment [19] is described as follows: Cell Viability - N2a (AID 540).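 Also: plate controls were DMSO alone for no effect and tamoxifen control for full effect; nearly all actives have a fitted effect of over 45% in size.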 As to conditions: N2a mouse neuroblastoma cell viability; activity change, negative = cytotoxicity: at 92.2 µM (top of the series). The procedure, abridged:
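Mouse neuroblastoma N2a cells (1500/well) were preincubated 5 hr at 37 °C, then exposed to compounds for 40 hr at 37 °C in complete medium. Viability was read as intracellular ATP by CellTiter-Glo luminescence; AC50 from Hill fits.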

A short description of experiment [20]: Cell Viability - NIH 3T3 (AID 541).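 Also: plate controls were DMSO alone for no effect and tamoxifen positive control for full effect; nearly all actives have a fitted effect of over 25% in size.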 As to conditions: NIH 3T3 cell viability, qHTS; series mostly up to 92.2 µM. The procedure, abridged:
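NIH 3T3 mouse embryo fibroblasts (1000 cells/well) were plated in complete medium and treated with compound for 40 hr at 37 °C. Viability was read as intracellular ATP by CellTiter-Glo luminescence; AC50 values came from Hill-equation fits of concentration-response data.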

Chain of 3',5'-cyclic-AMP phosphodiesterase 4B (Homo sapiens) (Q07343 whole entry, looked up): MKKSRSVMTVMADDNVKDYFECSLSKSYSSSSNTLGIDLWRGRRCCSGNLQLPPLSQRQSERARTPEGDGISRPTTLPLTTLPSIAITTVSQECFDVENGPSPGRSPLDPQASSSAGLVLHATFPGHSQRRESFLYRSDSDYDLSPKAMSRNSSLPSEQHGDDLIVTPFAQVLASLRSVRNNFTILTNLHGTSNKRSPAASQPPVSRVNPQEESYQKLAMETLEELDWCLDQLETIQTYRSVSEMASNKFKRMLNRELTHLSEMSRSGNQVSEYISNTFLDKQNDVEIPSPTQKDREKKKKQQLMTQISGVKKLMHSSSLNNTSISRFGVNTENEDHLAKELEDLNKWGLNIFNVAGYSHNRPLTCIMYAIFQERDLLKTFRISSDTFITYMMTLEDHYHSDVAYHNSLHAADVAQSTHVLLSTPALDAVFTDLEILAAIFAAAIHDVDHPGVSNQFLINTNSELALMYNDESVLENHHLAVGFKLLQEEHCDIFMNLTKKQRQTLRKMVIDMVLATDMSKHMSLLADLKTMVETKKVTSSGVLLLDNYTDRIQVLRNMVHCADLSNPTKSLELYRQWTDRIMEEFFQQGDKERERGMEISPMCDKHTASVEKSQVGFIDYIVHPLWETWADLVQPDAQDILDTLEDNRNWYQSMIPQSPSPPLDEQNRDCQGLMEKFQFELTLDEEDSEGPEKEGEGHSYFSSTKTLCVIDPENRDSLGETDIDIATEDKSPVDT

Turning to `CCOc1cc(CC(=O)N[C@@H](CC(C)C)c2ccccc2N2CCCCC2)ccc1C(=O)O`, the Potency is 2.1 µM (active) in [1] and greater than 20.6 µM in experiment [2]. In [3], the Potency result is “inactive”. The call in [4] was inactive.

Consider `CCc1nc(N)nc(N)c1-c1ccc(Cl)cc1`, for which the Potency in experiment [1] is greater than 20.6 µM; in experiment [2], greater than 20.6 µM; in [6], 0.158 µM (active); in [9], 2 µM (active). Further, the Potency entry in experiment [3], in experiment [5], in experiment [7] and in experiment [8] was “inactive” each time. Further, the call in [10], in experiment [11], in [12], in [13], in experiment [14] and in experiment [15] was inactive. The result in experiment [16] and in experiment [18] was inactive. Also, the caspase-3 activation in experiment [17] is 101% (active).

As to `Cc1cccc(CN2CCN(C(c3ccccc3)c3ccc(Cl)cc3)CC2)c1` (stereo not drawn), the Potency in [1] is greater than 20.6 µM.

Take `CCN(CC)C(=S)SSC(=S)N(CC)CC`: the Potency is > 46 µM and > 20.6 µM in [1]; > 46 µM and > 20.6 µM in experiment [2]. Also, in experiment [3], the Potency result was “inactive”. For the same compound, the result in experiment [4] was inactive.

Turning to `O=c1ccc2ccc(O)c(O)c2o1`, the Potency in experiment [1] and in experiment [2] was greater than 46 µM in each case. In [3], the Potency result is “inactive”. The compound was classed as inactive in experiment [4].

For `Nc1cc(C(Cl)=C(Cl)Cl)c(S(N)(=O)=O)cc1S(N)(=O)=O`, the Potency in [1] and in experiment [2] was greater than 20.6 µM in each case. Moreover, in [3], the Potency entry is “inactive”. Further, the result in experiment [4] was inactive.

Consider `O=C(CCc1ccc(O)cc1)c1c(O)cc(O)cc1O`, for which the Potency in experiment [1] and in [2] was greater than 46 µM in each case. In experiment [3], the Potency entry was “inactive”. In addition, the outcome in experiment [4] was inactive.

With `COC(=O)C1=C(C)NC(C)=C(C(=O)OC(C)C)C1c1cccc2nonc12` (stereo not drawn), the Potency in experiment [1] and in experiment [2] was greater than 46 µM each time. Further, the Potency entry in experiment [3] is “inactive”.

Regarding `COc1ccccc1N1CCN(CCN(C(=O)C2CCCCC2)c2ccccn2)CC1`, the Potency in experiment [1] and in experiment [2] was greater than 46 µM in each case. The Potency entry in experiment [3] is “inactive”. Also, the outcome in [4] was inactive.

In the case of `COc1cc2nc(N3CCN(C(=O)C4CCCO4)CC3)nc(N)c2cc1OC` (stereo not drawn), in experiment [1], the Potency is greater than 20.6 µM.

Regarding `Nc1ccc(S(N)(=O)=O)cc1`, the Potency in experiment [1] and in experiment [2] was greater than 20.6 µM each time. For the same compound, the Potency entry in experiment [3], in experiment [19], in [20], in [5], in experiment [6] and in experiment [7] was “inactive” each time. Besides, the Potency entry in experiment [8] and in [9] was “inactive” in each case. The call in experiment [4], in experiment [10], in experiment [11], in experiment [12], in [13] and in [14] was inactive. The outcome in experiment [15], in [16] and in [18] was inactive. Also, the caspase-3 activation in experiment [17] is -1.76%.

As for `COc1cc(OC)c(C(=O)CCCN2CCCC2)c(OC)c1`, the Potency in [1] and in experiment [2] was greater than 20.6 µM each time. The Potency result in experiment [3] is “inactive”. The compound was classed as inactive in experiment [4].

As for `O=C1c2ccccc2-c2n[nH]c3cccc1c23`, the Potency in experiment [3] is 1 µM (active). The outcome in experiment [4] was inactive.

`Cc1cc(=O)oc2cc(O)ccc12`: the Potency result in [3] was “inactive”. The outcome in experiment [4] was inactive.

In the case of `CNC[C@H](O)c1ccc(O)c(O)c1`, in [3], the Potency result is “inactive”. Besides, in experiment [4], the compound was called inactive.

On to `CCCc1cc(=O)[nH]c(=S)[nH]1`, for which the Potency entry in experiment [3], in experiment [19], in experiment [20], in experiment [5], in experiment [6] and in experiment [8] was “inactive” in each case. For the same compound, the Potency result in [9] is “inactive”. In addition, the outcome in experiment [4], in [10], in [11], in experiment [12], in experiment [13] and in [14] was inactive. The compound was classed as inactive in experiment [15], in experiment [16] and in experiment [18]. Also, the caspase-3 activation in [17] was 1.8%.
